Screening data from PubChem.
Compounds with a hit are over-represented: about 27% of the library has one in this group of screens.
Cav32 inh: human Cav3.2 channel inhibition, primary screen | O95180 | Cav3.2-expressing cells, Fluo-4 calcium fluorescence FDSS; stronger effect = lower value | B-score at 10 µM | 100,000 compounds, 4% hits;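 active means single-dose well whose peak fluorescence ratio is a statistical outlier from its plate by either plate-standardised score or position-corrected B-score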
CYP2C9 inhib: blocks human cytochrome P450 2C9 | P11712 | CYP2C9 Supersomes, luciferin-H conversion, luminescence | inhibition, % at 5 µM | 96,000 compounds, 20% hits | AID 777;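 active means blocking of liver enzyme CYP2C9 beyond about 50% at 5 µM, limit read from the data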
CYP2C19 inhib: inhibitors of human CYP2C19; P33261; CYP2C19 Supersomes, luciferin-H EGE luminescence, 30 min; inhibition, % at 5 µM; 96,000 compounds, 21% hits; AID 778;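 active means CYP2C19 inhibition above a set limit at 5 µM in the primary screen, cut at about 50% in these data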
Target sequence (P33261 whole entry, looked up): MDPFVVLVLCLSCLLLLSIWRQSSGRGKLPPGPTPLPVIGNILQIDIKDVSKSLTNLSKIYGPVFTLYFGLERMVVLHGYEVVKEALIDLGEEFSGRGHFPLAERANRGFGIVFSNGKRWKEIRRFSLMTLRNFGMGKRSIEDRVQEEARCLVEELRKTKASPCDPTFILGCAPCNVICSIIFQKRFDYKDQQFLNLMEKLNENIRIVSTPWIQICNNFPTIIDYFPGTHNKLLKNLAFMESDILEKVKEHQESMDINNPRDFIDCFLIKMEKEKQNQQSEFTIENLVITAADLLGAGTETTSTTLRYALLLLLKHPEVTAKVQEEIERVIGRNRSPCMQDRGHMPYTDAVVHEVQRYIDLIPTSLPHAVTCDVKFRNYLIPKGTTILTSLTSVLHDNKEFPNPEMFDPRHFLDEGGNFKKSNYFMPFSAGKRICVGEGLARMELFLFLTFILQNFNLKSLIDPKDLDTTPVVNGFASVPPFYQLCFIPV
CYP2C9 activ: increases human cytochrome P450 2C9 activity | P11712 | recombinant CYP2C9, luciferin-H conversion, luminescence; stronger effect = higher value; factor 1 = untreated enzyme, 0 = blocked | activation factor at 5 µM | 96,000 compounds, 1.4% hits;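 active means activation factor of 2 or more for CYP2C9 at a 5 µM dose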
CYP2C19 act: increases human CYP2C19 enzyme activity | 96,000 tested, under 10 active | AID 1025 | P33261 | activation factor at 5 µM | recombinant CYP2C19, luciferin-H EGE luminescence; stronger effect = higher value; 0 = fully inhibited enzyme, 1 = untreated enzyme;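 active means activation factor of at least 2 at 5 µM in the primary screen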
Large screens that a line does not name were inactive.

COc1ccc(NC(=O)CSc2nc3c(cc2C#N)CN(C)CC3)cc1	CYP2C9 inhib 65.8
COCCn1c(SCC(=O)Nc2ncc(C)s2)nc2sc3c(c2c1=O)CCC3	CYP2C9 inhib 52
COc1ccccc1C(=O)Nc1ccc(S(=O)(=O)N2CCOCC2)cc1	CYP2C9 activ 5.2 (no result: Cav32 inh)
CN1CCN(C2=C(Cl)C(=O)N(CCc3ccccc3)C2=O)CC1	CYP2C19 inhib 56
CCOC(=O)C(NC(=O)CC)(N1CCc2ccccc2C1)C(F)(F)F (stereo not given)	CYP2C9 inhib 56
COCCNC(=O)CN1CCC(n2c(C)nc3cc(C(F)(F)F)ccc32)CC1	none
CCOc1ccc(CCNC(=O)C2CCC(=O)N2CCc2ccccc2)cc1OCC (stereo not given)	CYP2C9 inhib 68
Cc1oc(-c2ccccc2F)nc1CS(=O)(=O)CC(=O)NC1CCCC1	CYP2C9 inhib 52
CCOC(=O)Cn1nc(CC)c2ccccc2c1=O	none
Cc1ccccc1Cn1cccc1/C=C1/C(=N)N2C=CSC2=NC1=O	CYP2C9 inhib 85
CCCn1c2c(c(O)c(C(=O)Nc3nc(C)cs3)c1=O)CCCC2	none
Cc1nn(C)c(C)c1S(=O)(=O)N(CC(=O)N1CCc2ccccc2C1)c1ccc(C(C)C)cc1	Cav32 inh -4.8, CYP2C9 inhib 81, CYP2C19 inhib 96
Cc1ccc(-n2c(C)nnc2SCC(=O)Nc2ccccc2)cc1	none (no result: CYP2C9 inhib, CYP2C19 inhib, CYP2C9 activ, CYP2C19 act)
Cc1cc(C)cc(NC(=O)c2cc(S(=O)(=O)NCc3ccco3)ccc2F)c1	none
CC(C)(Oc1ccc(Cl)cc1)C(=O)Nc1cccnc1	CYP2C19 inhib 52
CCC1(CC)C(=O)NC(=O)NC1=NCCc1c[nH]c2ccccc12	none
C=CCc1ccc(OCC(O)CN2CCCCC2C)c(OC)c1 (stereo not given)	none
CCCS(=O)(=O)N1CCc2cc(OC)c(OC)cc2C1	CYP2C19 inhib 55
Cc1c(C(=O)NCC2CCCO2)oc2ccc(S(=O)(=O)N3CCCC3)cc12 (stereo not given)	none
Cc1ccc(S(=O)(=O)NC(=O)c2ccc(-c3ccc(-c4ccccc4)cc3)o2)c(C)c1	Cav32 inh -4.3 (no result: CYP2C9 inhib, CYP2C19 inhib, CYP2C9 activ, CYP2C19 act)
COc1ccc(C(=O)Nc2cc(C(F)(F)F)ccc2Cl)cc1OC	CYP2C9 activ 2.5
COc1cc(S(=O)(=O)NC(C)C)ccc1Cl	CYP2C19 inhib 53, CYP2C9 activ 2.5
COC(=O)C1=C(C)NC(=O)NC1c1cccc(OC)c1OCc1ccccc1 (stereo not given)	CYP2C9 inhib 77 (no result: Cav32 inh)
CC(C)(C)OC(=O)NCCc1nnc(SCc2ccccc2Cl)o1	CYP2C9 inhib 77, CYP2C19 inhib 82
COC(=O)[C@H](C)NC(=O)Nc1ccc(Oc2ccccc2)cc1	none
COC(=O)c1ccc(CSc2nc3ccccc3s2)o1	CYP2C19 inhib 95
O=C(NC1CC2CCCC(C1)N2Cc1cccs1)N1CCOCC1 (stereo not given)	none
O=C(c1cc2c(ccc3ccccc32)oc1=O)N1CCCC1	CYP2C9 inhib 72.6
CCN(C(=O)CN1CCN(C)CC1)c1cccc2ccccc12	none
CCN(CC)CCOC(=O)c1c(C)oc2ccc(OC)cc12	none
C=CCNc1ncnc2c1[nH]c1ccc(C)cc12	CYP2C9 inhib 56
COCCCNC(=O)c1cc(C(=O)c2c(-c3c(Cl)cccc3Cl)noc2C)c[nH]1	none
CCC(C)(C)n1nnnc1C(c1cc(OC)ccc1OC)N1CCC(C(N)=O)CC1 (stereo not given)	none (no result: CYP2C9 inhib, CYP2C19 inhib, CYP2C9 activ, CYP2C19 act)
CN1c2ccccc2C(C)(C)C12C=Cc1cc(O)ccc1O2 (stereo not given)	CYP2C9 inhib 61, CYP2C19 inhib 76
CC(=O)C1=C(O)C(=O)N(c2ccc(C)cc2)C1c1ccccn1 (stereo not given)	none (no result: CYP2C9 inhib, CYP2C19 inhib, CYP2C9 activ, CYP2C19 act)
COC(=O)CCC(NC(=O)c1cc(-c2ccc3c(c2)OCCO3)oc1C)C(=O)OC (stereo not given)	CYP2C19 inhib 51.8
CCOC(=O)C1=C(CSc2nc(CC)c(C)cc2C#N)OC(N)=C(C#N)C1c1ccccc1 (stereo not given)	CYP2C9 inhib 68 (no result: Cav32 inh)
N#CC1C(C#N)N2CCCN2C1c1ccc(Cl)cc1 (stereo not given)	none (no result: CYP2C9 inhib, CYP2C19 inhib, CYP2C9 activ, CYP2C19 act)
CCOCc1cn(CC(=O)c2ccc([N+](=O)[O-])cc2)c(C)nc1=N	none
CCN(CC)c1ccc(C2N(C(=O)N3CCOCC3)CCN2S(=O)(=O)c2ccc(C)cc2)cc1 (stereo not given)	Cav32 inh -4.1
Cc1cc(=S)n(-c2ccccc2)n1C	none
COc1ccc(/C=C/C(=O)NC(=S)NNC(=O)c2ccco2)cc1	Cav32 inh -5.35 (no result: CYP2C9 inhib, CYP2C19 inhib, CYP2C9 activ, CYP2C19 act)
COc1ccc(NC(=O)c2ccc3c(c2)S(=O)(=O)c2ccccc2C3=O)cc1	none (no result: CYP2C9 inhib, CYP2C19 inhib, CYP2C9 activ, CYP2C19 act)
O=C(C/C=N/OCc1ccc(Cl)cc1Cl)c1ccccc1	none
Cc1ccc(CNC(=O)CCS(=O)(=O)c2ccc(Br)s2)cc1	none
CN1C(=O)N(S(=O)(=O)c2ccc(F)c(F)c2F)C(=O)C1(C)C	none
Cn1c(=O)c2c(nc(CN3CCC(C(N)=O)CC3)n2CCc2ccccc2)n(C)c1=O	none
CCOC(=O)CC(=O)CSc1nc(-c2ccc3c(c2)OCO3)cc(C(F)(F)F)c1C#N	CYP2C9 inhib 52.7
OC1(c2ccccc2F)CCN(Cc2nnnn2CCc2ccccc2)CC1	CYP2C9 inhib 80, CYP2C19 inhib 65
Cc1cc(C(=O)COC(=O)CCc2nc3ccccc3s2)c(C)n1C	none
CC(C)NC(=O)c1nc2ccccc2s1	none
CC1CC(C)CN(S(=O)(=O)c2ccc(C(=O)N3CCN(c4ccccc4)CC3)cc2)C1 (stereo not given)	CYP2C9 inhib 82, CYP2C19 inhib 68
Cc1csc(NC(=O)CSc2nnc(Cc3cccn3C)n2-c2ccc(F)cc2)n1	Cav32 inh -5.78
COC(=O)c1sc(NC(=O)C2CCCCC2C(=O)O)c(C(=O)OC)c1C (stereo not given)	CYP2C9 inhib 93
C[C@H]1C[C@@H]2[C@H]([C@@H](O)C[C@@]3(C)[C@H]2CC[C@]3(O)C(=O)CO)[C@@]2(C)C=CC(=O)C=C12	none (no result: CYP2C9 inhib, CYP2C19 inhib, CYP2C9 activ, CYP2C19 act)
Cc1noc(C)c1S(=O)(=O)Nc1ccc(C(=O)N2CCc3ccccc3C2)cc1	CYP2C9 inhib 59
O=C(c1ccc(Cl)cc1)N1CCC(O)(CSc2ccc(Cl)cc2)CC1	Cav32 inh -6.55
COc1cccc(=O)c2c(C)n(-c3cc(C)cc(C)c3)c(C)c12	Cav32 inh -5.13, CYP2C9 inhib 82.4, CYP2C19 inhib 82.3
O=C(O)C1CC(O)CN1C(=O)c1ccco1 (stereo not given)	none
CCOC(=O)c1c(C)[nH]c(C)c1C(=O)COC(=O)[C@@H]1CCCN1S(=O)(=O)c1ccc(Cl)cc1	CYP2C9 inhib 80, CYP2C19 inhib 93
C/C(CC(=O)NCc1ccco1)=N\NC(=O)C(c1ccccc1)c1ccccc1	CYP2C9 inhib 50.8
COCc1nc2ccccc2n1CCCOc1ccccc1	CYP2C9 inhib 78, CYP2C19 inhib 97
CC1(C)[C@@H](O)CC[C@]2(C)C3C(O)C=C4[C@H]5C[C@@](C)(CO)CC[C@]5(C)CC[C@]4(C)[C@]3(C)CC[C@@H]12 (stereo not given in full)	none (no result: CYP2C9 inhib, CYP2C19 inhib, CYP2C9 activ, CYP2C19 act)
Cc1ccc(NC(=O)c2ccc(S(=O)(=O)N3CCC(C)CC3)cc2)cc1	none
O=C(CSc1nnc(-c2ccncc2)n1C1CCCCC1)Nc1cccc(O)c1	none
Cc1ccccc1COC[C@H](CC(C)C)N1CCN(C(=O)c2cccc(C(F)(F)F)c2)CCC1=O	none (no result: CYP2C9 inhib, CYP2C19 inhib, CYP2C9 activ, CYP2C19 act)
CCOC(=O)C1CCCN(CC(=O)Nc2c(C(=O)OC)[nH]c3ccccc23)C1 (stereo not given)	none
